The text below walks through data of PubChem BioAssay (NCATS).

Where “and” joins values, the source holds several entries; their conditions need not be identical. Identical values can stand only once. Inconclusive results are not listed. Calls of active or inactive are those of the source. Unless noted, calls come from the whole dose curve; as a rule, active = well fitted curve in either direction with a large enough effect (not every such curve was filed as active); inconclusive = small, poorly fitted or top-dose-only effect, or another doubt; inactive = flat fitted curve, though single readings scatter.

The nature of assay [1]: AP1 Signaling Pathway (AID 357). Note: % is set by controls: 0 for no effect and ±100 for the full control effect. The gist of the method:
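ME-180 cells with beta-lactamase reporter under AP-1 response element, stimulated with EC50 EGF; compounds tested in titration series, 5 h at 37 °C. CCF4 substrate added 2.5 h at room temperature; 460/530 nm emission ratio gave %activity and AC50.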

Assay [2] is described as follows: NFAT Signaling Pathway (AID 444).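 Note: carbachol stimulus at about its EC50 of 1 µM final; % is set by controls: 0 for no effect and ±100 for the full control effect.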 Particulars: Jurkat NFAT-bla M1, carbachol, beta-lactamase ratio, 5 h; at 17.2 µM (top of the series) unless noted. The procedure, abridged:
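Jurkat cells carrying an NFAT-driven β-lactamase reporter and co-transfected muscarinic M1 receptor were treated with compound plus carbachol (1 uM final, an EC50 level) for 5 h at 37 °C. CCF4 loading followed for 1 h at RT; 460/530 nm ratio gave %activity.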

A short description of assay [3]: Stat Signaling Pathway (AID 446).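 Note: ME-180 cervical cancer cells given 40 pM IL-6 alongside compound; SIE-controlled beta-lactamase reporter measured as 460/530 nm FRET emission ratio; % is set by controls: 0 for no effect and ±100 for the full control effect.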 The gist of the method:
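Screening format detects activators and inhibitors alike: ME-180 SIE-bla cells stimulated at 40 pM IL-6 for 5 hrs with compound, then dual-emission beta-lactamase read at 405 nm excitation.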

For assay [4], the target named is Glucocorticoid receptor (Homo sapiens) (UniProt P04150). Kind of assay: GR-GFP Redistribution (AID 450;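 active = compounds whose dose series gives a full or clear partial fitted curve of increased nuclear translocation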; note: potency is the fitted concentration of half-maximal effect). Particulars: U2OS GR-GFP nuclear translocation, laser cytometry, 2 h.
Sequence of Glucocorticoid receptor (Homo sapiens) (P04150 whole entry, looked up, the tested form may be a part): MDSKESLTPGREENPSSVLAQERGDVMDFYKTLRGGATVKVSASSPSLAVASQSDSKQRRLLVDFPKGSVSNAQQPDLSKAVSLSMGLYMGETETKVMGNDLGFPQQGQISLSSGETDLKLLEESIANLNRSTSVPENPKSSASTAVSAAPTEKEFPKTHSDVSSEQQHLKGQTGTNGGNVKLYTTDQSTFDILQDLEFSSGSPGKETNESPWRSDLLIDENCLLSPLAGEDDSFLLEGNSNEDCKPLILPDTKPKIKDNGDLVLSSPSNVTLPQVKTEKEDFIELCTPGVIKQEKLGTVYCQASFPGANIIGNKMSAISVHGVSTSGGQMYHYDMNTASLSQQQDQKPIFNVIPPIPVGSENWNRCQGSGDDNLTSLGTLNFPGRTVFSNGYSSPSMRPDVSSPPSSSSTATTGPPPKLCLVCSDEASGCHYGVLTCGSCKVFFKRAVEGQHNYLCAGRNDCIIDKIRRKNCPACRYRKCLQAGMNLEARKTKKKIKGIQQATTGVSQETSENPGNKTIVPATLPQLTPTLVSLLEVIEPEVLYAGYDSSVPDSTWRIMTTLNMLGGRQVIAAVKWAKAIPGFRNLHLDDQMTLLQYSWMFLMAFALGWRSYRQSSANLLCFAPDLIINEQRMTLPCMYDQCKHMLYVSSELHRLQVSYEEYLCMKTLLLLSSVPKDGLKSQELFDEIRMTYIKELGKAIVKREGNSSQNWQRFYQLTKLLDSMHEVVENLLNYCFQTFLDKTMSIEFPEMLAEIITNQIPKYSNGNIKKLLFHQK
The target is the same in assay [5]. Kind of assay: GR-EFC Redistribution (AID 451; calls by dose curve; note: potency is the fitted concentration of half-maximal effect). The settings on record: CHO-K1 GR-EFC translocation, beta-gal luminescence, 2 h. The gist of the method: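 CHO-K1 cells stably expressing nuclear-localized β-gal enzyme acceptor and GR fused C-terminally to the enzyme donor fragment; ligand-driven nuclear translocation restores β-gal by complementation. Compounds titrated up to 46 uM final, 2 h at 37 °C; luminescence read.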

The target in assay [6] is Mitogen-activated protein kinase 10 (Mus musculus) (UniProt Q61831). The experiment in a line: JNK3 AlphaScreen Assay (AID 530).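 Note: kinase came from lysate of stimulated human HepG2 cells; signal reports phosphorylation of biotinylated GST-cJun 1-79 at Ser73 with 10 µM ATP; % is set by controls: 0 for no effect and ±100 for the full control effect.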 The procedure, abridged:
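JNK3 came from HepG2 lysates pre-activated with IL-1beta and TNF-alpha and phosphorylated biotinylated GST-cJun (1-79) at 10 uM ATP, pH 7.6, room temperature. Compounds were titrated. AlphaScreen signal used anti-phospho-cJun (Ser73) antibody.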

Assay [7] concerns the target 3',5'-cyclic-AMP phosphodiesterase 4B (Homo sapiens) (UniProt Q07343). The experiment in a line: qHTS Assay for Inhibitors of PDE-IV (AID 607; active = well fitted activation curve with a large enough effect in the main read-out, with a control signal flat, not every such curve was filed as active; note: % of control where 0% means no effect). The gist of the method: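 The readout is membrane depolarisation from a cAMP-sensing CNG channel, detected with a potential dye at ex 535/em 590. Cells were HEK293-derived (endogenous PDE-IV) at 1000 cells/well, titrated up to 22.9 uM final.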

Assay [8] is described as follows: qHTS Assay for Lipid Storage Modulators (AID 1519; calls by dose curve). The settings on record: Drosophila S3 cells, BODIPY lipid droplet/cell ratio, laser cytometry, cells loaded with oleic acid. The gist of the method:
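Cells seeded at 5,000 per well were treated with compounds over a concentration series and loaded with oleic acid (400 uM, as added). Lipid droplet fluorescence (488 nm excitation, 500-530 nm channel) was read by laser-scanning cytometry and normalized to 20 uM Triacsin C.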

The nature of assay [9]: qHTS profiling for inhibitors of Plasmodium falciparum proliferation (AID 504749; active = well fitted inhibition curve with a large enough effect; note: nearly all actives have a fitted effect of over 60% in size; note: potency is the fitted concentration of half-maximal effect;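 for activity, negative = inhibition: 0% = DMSO vehicle and full inhibition = artemisinin control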). Particulars: P. falciparum in erythrocytes, SYBR Green DNA, 72 h, at 12.8 µM (top of the series). The procedure, abridged:
(§1)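 P. falciparum-infected erythrocytes (0.3% parasitemia, 2.5% hematocrit final) were exposed to compounds for 72 h at 37 C in 5% CO2, then lysed with SYBR Green buffer overnight at room temperature; parasite DNA fluorescence was normalized to artemisinin and DMSO controls.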

The next assay has as its system C2A. Described as above. The settings on record: P. falciparum in erythrocytes, SYBR Green DNA, 72 h; series mostly up to 12.8 µM. The gist of the method:
as §1

The subject of another assay is CP191. The assay is described as above. The settings on record: P. falciparum in erythrocytes, SYBR Green DNA, 72 h; series mostly up to 12.8 µM. The gist of the method:
as §1

In the next assay the test system is CP217. The assay is described as above. Particulars: P. falciparum in erythrocytes, SYBR Green DNA, 72 h; series mostly up to 12.8 µM. The gist of the method:
as §1

The test system of the next assay is CP238. The assay is described as above. The settings on record: P. falciparum in erythrocytes, SYBR Green DNA, 72 h; series mostly up to 12.8 µM. The gist of the method:
as §1

The next assay deals with CP250. Described as above. The settings on record: P. falciparum in erythrocytes, SYBR Green DNA, 72 h; series mostly up to 12.8 µM. The procedure, abridged:
as §1

For the next assay, the system named is CP256. The assay is described as above. The settings on record: P. falciparum in erythrocytes, SYBR Green DNA, 72 h; series mostly up to 12.8 µM. The gist of the method: as §1
In another assay the test system is FAB9. Described as above. Particulars: P. falciparum in erythrocytes, SYBR Green DNA, 72 h; series mostly up to 12.8 µM. The procedure, abridged:
as §1

A further assay has as its system JCK. The assay is described as above. Particulars: P. falciparum in erythrocytes, SYBR Green DNA, 72 h; series mostly up to 12.8 µM. The procedure, abridged: as §1
Another assay has as its system PC49. The description is as above. Particulars: P. falciparum in erythrocytes, SYBR Green DNA, 72 h; series mostly up to 12.8 µM. The gist of the method: as §1
Another assay deals with SC27B. The assay is described as above. The settings on record: P. falciparum in erythrocytes, SYBR Green DNA, 72 h; series mostly up to 12.8 µM. The procedure, abridged:
as §1

The target in assay [10] is Ubiquitin carboxyl-terminal hydrolase 1 (Homo sapiens) (UniProt O94782). Kind of assay: Inhibitors of USP1/UAF1: Pilot qHTS (AID 504865; active = well fitted inhibition curve with a large enough effect; note: nearly all actives have a fitted effect of over 35% in size; note: potency is the fitted concentration of half-maximal effect). The gist of the method:
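In 50mM HEPES pH 7.8 containing 0.5mM EDTA, 1mM TCEP, 0.1 mg/ml BSA and 0.01% Tween-20, 1nM USP1/UAF1 is exposed to compound for 15 min, then Ub-Rho (150nM final) is added and fluorescence is read over time.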

The mark [11] stands for this setting: measured here: cell count channel max response.
The mark [12] stands for this setting: measured here: lipid channel max response.

Sequence of Ubiquitin carboxyl-terminal hydrolase 1 (Homo sapiens) (O94782 whole entry, looked up): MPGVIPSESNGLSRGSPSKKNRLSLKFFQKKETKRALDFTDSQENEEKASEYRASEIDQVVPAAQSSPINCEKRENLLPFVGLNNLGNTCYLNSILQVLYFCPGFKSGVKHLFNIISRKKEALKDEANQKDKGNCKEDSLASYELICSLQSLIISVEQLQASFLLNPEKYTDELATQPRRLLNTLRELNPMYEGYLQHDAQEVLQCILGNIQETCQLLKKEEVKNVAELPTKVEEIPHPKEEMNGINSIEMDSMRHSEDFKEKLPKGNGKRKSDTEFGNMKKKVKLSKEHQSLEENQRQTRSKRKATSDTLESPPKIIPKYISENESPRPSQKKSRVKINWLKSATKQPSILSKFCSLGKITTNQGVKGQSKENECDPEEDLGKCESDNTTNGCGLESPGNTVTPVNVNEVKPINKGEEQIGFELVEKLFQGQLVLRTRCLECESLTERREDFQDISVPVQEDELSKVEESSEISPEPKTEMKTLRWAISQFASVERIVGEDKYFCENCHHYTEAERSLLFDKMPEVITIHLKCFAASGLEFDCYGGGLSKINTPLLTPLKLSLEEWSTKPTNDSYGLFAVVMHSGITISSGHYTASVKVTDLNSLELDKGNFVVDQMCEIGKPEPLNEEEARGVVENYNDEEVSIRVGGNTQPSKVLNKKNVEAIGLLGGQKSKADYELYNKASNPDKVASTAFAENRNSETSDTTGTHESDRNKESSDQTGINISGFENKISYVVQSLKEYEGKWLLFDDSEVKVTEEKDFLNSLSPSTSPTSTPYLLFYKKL
Sequence of 3',5'-cyclic-AMP phosphodiesterase 4B (Homo sapiens) (Q07343 whole entry, looked up): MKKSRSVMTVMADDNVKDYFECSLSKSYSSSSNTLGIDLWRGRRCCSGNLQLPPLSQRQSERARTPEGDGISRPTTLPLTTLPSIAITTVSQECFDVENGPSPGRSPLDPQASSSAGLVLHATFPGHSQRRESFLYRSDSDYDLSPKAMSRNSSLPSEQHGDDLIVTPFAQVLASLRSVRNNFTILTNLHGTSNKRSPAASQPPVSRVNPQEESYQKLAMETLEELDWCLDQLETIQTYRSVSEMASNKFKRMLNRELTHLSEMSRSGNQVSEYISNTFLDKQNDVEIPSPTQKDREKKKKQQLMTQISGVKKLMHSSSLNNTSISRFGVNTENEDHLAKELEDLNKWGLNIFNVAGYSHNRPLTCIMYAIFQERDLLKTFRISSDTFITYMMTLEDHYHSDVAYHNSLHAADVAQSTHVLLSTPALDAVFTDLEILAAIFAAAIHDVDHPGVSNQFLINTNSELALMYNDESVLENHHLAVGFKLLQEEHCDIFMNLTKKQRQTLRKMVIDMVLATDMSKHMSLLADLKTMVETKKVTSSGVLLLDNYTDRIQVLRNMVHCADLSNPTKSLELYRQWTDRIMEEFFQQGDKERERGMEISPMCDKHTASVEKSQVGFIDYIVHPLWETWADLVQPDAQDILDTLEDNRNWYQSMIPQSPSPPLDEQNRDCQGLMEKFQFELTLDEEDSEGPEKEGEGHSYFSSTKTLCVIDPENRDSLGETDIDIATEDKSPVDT

For `CNC[C@H](O)c1ccc(OC(=O)C(C)(C)C)c(OC(=O)C(C)(C)C)c1`, the compound was called inactive in assay [1], in [3] and in assay [7]. Besides, the activity change, negative = inhibition in assay [2] was 1.95% (inactive); in [8] (at 25.7 µM (top of the series)) it was 0.431% (inactive). Further, the Potency in assay [4] is > 20.6 µM (inactive); in [5], > 20.6 µM (inactive); in the assay with CP256, 10 µM (active). In addition, the Potency result (in assay [6]; in the assay with C2A; in the assay with CP191; in the assay with CP217; in the assay on CP238; with CP250) was “inactive” each time. The Potency result with FAB9, in the assay with JCK, in the assay on PC49 and in the assay with SC27B was “inactive” in each case. The figures for the max response in [8] (setting [11]) and in assay [8] (setting [12]) were 14.1% and 16.1%, respectively. In [9] (parasite line A), the activity, negative = inhibition was -7.03% (inactive).

Turning to `CN1CCCN=C1/C=C\c1cccs1`, the compound was called inactive in assay [1], in [3] and in assay [7]. Further, the results for the activity change, negative = inhibition in assay [2] and in assay [8] (at 25.7 µM (top of the series)) were -25.3% (inactive) and 0.765% (inactive), respectively. In addition, the Potency in assay [4] and in assay [5] was > 20.6 µM (inactive) each time. The Potency result in assay [6] is “inactive”. Further, the max response in assay [8] (setting [11]) was -6.05%; in [8] (setting [12]) it was -6.06%.

In the case of `C[C@H](CCC(=O)NCC(=O)O)[C@H]1CC[C@H]2[C@H]3[C@@H](C[C@@H](O)[C@]12C)[C@]1(C)CC[C@H](O)C[C@@H]1C[C@@H]3O`, the result in [1], in assay [3] and in [7] was inactive. Moreover, the activity change, negative = inhibition in assay [2] is 15.3% (inactive); in assay [8] (at 25.7 µM (top of the series)) it was 0.864% (inactive). For the same compound, the Potency in assay [4] and in assay [5] was > 20.6 µM (inactive) each time. The Potency result in assay [6] and in [10] was “inactive” throughout. The max response is -1.04% in assay [8] (setting [11]) and -0.773% in assay [8] (setting [12]).

For `CCCC(=O)Nc1ncnc2c1ncn2[C@@H]1O[C@H]2COP(=O)(O)O[C@@H]2[C@@H]1OC(=O)CCC`, the compound was classed as inactive in assay [1], in assay [3] and in assay [7]. Moreover, the activity change, negative = inhibition is 16.7% (inactive) in assay [2] and -1.42% (inactive) in assay [8] (at 25.7 µM (top of the series)). Further, the Potency in assay [4] and in [5] was > 20.6 µM (inactive) throughout. Further, the Potency result in assay [6] and in [10] was “inactive” throughout. The max response is -2.67% in [8] (setting [11]) and -4.54% in assay [8] (setting [12]).

For the compound `Fc1ccc(Nc2nc(-c3cccnc3)nc3ccccc23)cc1`, the compound was called inactive in [1] and in assay [3]. Further, the activity change, negative = inhibition in [2] is -9.74% [at 7.69 µM] (inactive); in assay [8] (at 57.5 µM (top of the series)) it was 7.7% (inactive). Further, the Potency in assay [4] was > 46 µM (inactive); in [5], > 46 µM (inactive); in assay [10], 39.8 µM (active). For the same compound, in [6], the Potency entry is “inactive”. The values for the max response in assay [8] (setting [11]) and in assay [8] (setting [12]) were -6.31% and 0.257%, respectively.

With `S=C(NC1CCCCC1)N1CCC([C@H]2C=NC=N2)CC1`, the result in [1], in assay [3] and in assay [7] was inactive. Also, the figures for the activity change, negative = inhibition in assay [2] and in assay [8] (at 25.7 µM (top of the series)) were -11% (inactive) and 2.27% (inactive), respectively. For the same compound, the Potency in [4] and in assay [5] was > 20.6 µM (inactive) in each case. In addition, the Potency result in assay [6] and in assay [10] was “inactive” throughout. Besides, the max response in assay [8] (setting [11]) is -0.275%; in assay [8] (setting [12]), 2.69%.

Consider `COc1ccc([C@@H]2CC(=O)c3c(O)cc(O)cc3O2)cc1O`, for which the compound was called inactive in assay [1], in assay [3] and in assay [7]. The activity change, negative = inhibition in [2] is -2.52% (inactive); in assay [8] (at 25.7 µM (top of the series)) it was 0.892% (inactive). Moreover, the Potency in [4] is > 20.6 µM (inactive) and > 46 µM (inactive); in assay [5], > 20.6 µM (inactive) and > 46 µM (inactive). For the same compound, the Potency entry in assay [6] and in [10] was “inactive” each time. The results for the max response in assay [8] (setting [11]) and in assay [8] (setting [12]) were -5.78% and -2.83%, respectively.

Regarding `CCN1CCC[C@@H](OC(=O)C(c2ccccc2)c2ccccc2)C1`, the compound was called inactive in [1] and in [3]. For the same compound, the activity change, negative = inhibition was -80.8% (active) in [2] and -6.3% (inactive) in assay [8] (at 25.7 µM (top of the series)). The Potency in assay [4] and in [5] was > 20.6 µM (inactive) in each case. The Potency entry (in assay [6]; with C2A; in the assay with CP191; in the assay on CP217; in the assay with CP238; with CP250) was “inactive” each time. Moreover, the Potency result in the assay with FAB9, with JCK and in the assay with SC27B was “inactive” each time. For the same compound, the max response in assay [8] (setting [11]) is -3.56%; in assay [8] (setting [12]), -10.4%. The activity, negative = inhibition in assay [9] (parasite line A) is 0.857% (inactive); in assay [9] (parasite line B), -1.3% (inactive).
